According to PubChem BioAssay (EPA / NIEHS):
Records with an inconclusive call do not appear. Activity calls are given as the source filed them. Rule for the calls: active = hit-call score of the fitted dose curve at least 0.9, where 1 is the maximum; inconclusive = response in the unintended direction; inactive = score below 0.9.

Each compound was assayed against Nuclear receptor subfamily 4 group A member 2 (Homo sapiens) (UniProt P43354) (assay: ATG_NURR1_TRANS: Attagene TRANS-FACTORIAL HepG2 Assay for human Nuclear Receptor Related Protein 1 (NURR1) (AID 2282985)). Settings: HepG2 Attagene TRANS reporter, mRNA readout.
Chain of Nuclear receptor subfamily 4 group A member 2 (Homo sapiens) (P43354 whole entry, looked up): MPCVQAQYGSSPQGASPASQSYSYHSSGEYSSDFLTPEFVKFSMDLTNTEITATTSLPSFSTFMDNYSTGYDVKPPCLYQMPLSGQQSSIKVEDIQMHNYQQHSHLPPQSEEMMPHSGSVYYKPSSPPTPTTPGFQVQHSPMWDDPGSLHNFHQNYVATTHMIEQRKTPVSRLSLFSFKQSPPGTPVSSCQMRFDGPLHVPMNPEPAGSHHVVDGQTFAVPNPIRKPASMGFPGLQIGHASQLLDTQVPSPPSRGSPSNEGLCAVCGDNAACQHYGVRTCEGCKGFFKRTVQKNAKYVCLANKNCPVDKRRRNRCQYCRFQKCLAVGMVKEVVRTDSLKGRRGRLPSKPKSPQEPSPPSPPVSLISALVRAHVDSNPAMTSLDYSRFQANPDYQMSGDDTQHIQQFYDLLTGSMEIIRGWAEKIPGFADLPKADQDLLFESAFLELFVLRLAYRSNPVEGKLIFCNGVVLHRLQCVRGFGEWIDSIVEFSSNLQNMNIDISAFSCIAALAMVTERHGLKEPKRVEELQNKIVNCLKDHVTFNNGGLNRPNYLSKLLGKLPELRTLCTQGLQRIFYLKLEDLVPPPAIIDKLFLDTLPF
Summary of the method: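 Cells: HepG2, transiently transfected. Exposure: 24 h. Detection: fluorescence of labelled RT-PCR products separated by capillary electrophoresis; upward fit versus DMSO.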

outcome, inactive:
C=CC(C)C#N (stereo not drawn)
CCCCC(CC)COC(=O)c1ccc(O)cc1 (stereo not drawn)
CCOC(=O)[C@@H](C)Oc1ccc(Oc2nc3ccc(Cl)cc3o2)cc1
CC(C)(C)OC(=O)c1ccc(O)cc1
CN(C)CCOc1ccc(/C(=C(/CCCl)c2ccccc2)c2ccccc2)cc1
O=[N+]([O-])c1ccc(O)cc1C(F)(F)F
CCC(Cl)C(Cl)C(Cl)CC(Cl)C(Cl)C(C)Cl (stereo not drawn)
COC(C)(C)CC(C)=O
O=C(Nc1ccc2c(c1)Cc1ccccc1-2)C(F)(F)F
NCC1CCCC(CN)C1 (stereo not drawn)
CCCCCCC(O)CCCCCCCCCCC(=O)O (stereo not drawn)
CC1C2CC(CC2C2CCCC(O)C2)C1(C)C (stereo not drawn)
C=CC(C)(O)CCC=C(C)C (stereo not drawn)
CC1(C)C(=O)N(Cl)C(=O)N1Br
Cc1cc(C)nc(NS(=O)(=O)c2ccc(N)cc2)n1
IC(I)I
CC1(C)O[C@@H]2C[C@H]3[C@@H]4CCC5=CC(=O)C=C[C@]5(C)[C@@]4(F)[C@@H](O)C[C@]3(C)[C@]2(C(=O)CO)O1
Cc1ccc(S(=O)(=O)Oc2ccc(N=Nc3ccc(-c4ccc(N=Nc5c(O)ccc6cc(S(=O)(=O)O)cc(S(=O)(=O)O)c56)c(C)c4)cc3C)cc2)cc1
CC1(C)C2=CCCC(C)(C)[C@]23CC[C@H]1C3
CCOC(=O)c1ccc(N)cc1

AC50, active:
CCc1cc(C(C)(C)C)c(O)c(C(C)(C)C)c1 11.4 µM
CSc1c(Cl)c(Cl)c(Cl)c(Cl)c1Cl 26.9 µM
CCCCCCC(C)Nc1ccc(Nc2ccccc2)cc1 (stereo not drawn) 39.5 µM
